Test results published in PubChem BioAssay (NCI).
The panel holds about 79,000 compounds, 15% with a hit somewhere; the sample as a whole holds those more often. Calls of active or inactive are those of the source. Rule as the data show it: active = growth inhibition above about 70%; inactive = the rest.

Key:
[1] = NCI Yeast Anticancer Drug Screen. Data for the rad52 strain (AID 147);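 also: 0% = growth of vehicle-treated control cultures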; settings: S. cerevisiae rad52 mutant growth inhibition, hits give high values
Procedure, shortened: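 Yeast strain carrying a DNA damage repair alteration was exposed to test compounds. Growth inhibition was measured relative to vehicle-treated controls.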

[2] = NCI Yeast Anticancer Drug Screen. Data for the wt1 strain (AID 149);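 also: 0% = growth of vehicle-treated wt1 cultures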; settings: S. cerevisiae wt1 strain (SPY 50644) growth inhibition, hits give high values
Procedure, shortened: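 wt1 strain grown with compound or vehicle; inhibition taken from the growth difference.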

[3] = NCI Yeast Anticancer Drug Screen. Data for the rad50EPP+ strain (AID 151);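 also: 0% = growth of vehicle-treated control cultures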; settings: S. cerevisiae rad50 mutant strain, hits give high values
Procedure, shortened: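 Yeast strain carrying rad50 alteration (rad50EPP+) exposed to compounds; growth inhibition measured relative to vehicle-treated controls.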

[4] = NCI Yeast Anticancer Drug Screen. Data for the mgt1 strain (AID 153); settings: S. cerevisiae mgt1 mutant growth inhibition, hits give high values
Procedure, shortened: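 Yeast mgt1 strain (DNA repair/cell-cycle alteration panel) exposed to compounds; growth inhibition measured relative to vehicle-treated controls.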

[5] = NCI Yeast Anticancer Drug Screen. Data for the rad50 strain (AID 155);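 also: 0% = growth of vehicle-only cultures of the same strain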; settings: S. cerevisiae rad50 strain growth inhibition, hits give high values
Procedure, shortened: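 DNA repair mutant yeast, compound exposure, growth read-out; inhibition is taken relative to vehicle.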

[6] = NCI Yeast Anticancer Drug Screen. Data for the mec2-1 strain (AID 157); settings: S. cerevisiae mec2-1 strain, hits give high values
Procedure, shortened: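 mec2-1 yeast strain, carrying an alteration in DNA damage repair or cell cycle control, was exposed to compounds; growth inhibition was measured relative to vehicle-treated controls.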

[7] = NCI Yeast Anticancer Drug Screen. Data for the rad14 strain (AID 159);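 also: 0% = growth of vehicle-treated control cultures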; settings: S. cerevisiae rad14 strain growth inhibition, hits give high values
Procedure, shortened: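 DNA repair-defective yeast, compound-exposed; % growth inhibition derived by comparison with vehicle-treated controls.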

[8] = NCI Yeast Anticancer Drug Screen. Data for the sgs1 mgt1 strain (AID 161);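 also: 0% = growth of cultures given vehicle only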; settings: S. cerevisiae sgs1 mgt1 strain, hits give high values
Procedure, shortened: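 Percent growth inhibition was derived by comparing compound-exposed mutant yeast with vehicle-exposed cultures. The strain carries alterations in DNA damage repair.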

[9] = NCI Yeast Anticancer Drug Screen. Data for the CLN2oe strain (AID 163);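 also: 0% = growth of vehicle-only control cultures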; settings: S. cerevisiae CLN2oe strain, hits give high values
Procedure, shortened: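 Yeast cells carrying a defined cell-cycle control alteration were exposed to test compounds. Growth inhibition was scored against vehicle-treated control cultures.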

[10] = NCI Yeast Anticancer Drug Screen. Data for the cln2 rad14 strain (AID 165);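 also: 0% = growth equal to vehicle treated cultures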; settings: S. cerevisiae cln2 rad14 strain, hits give high values
Procedure, shortened: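 Yeast carrying cln2 and rad14 alterations (cell cycle control and DNA damage repair) were exposed to compounds. Growth inhibition was measured against vehicle-treated controls.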

[11] = NCI Yeast Anticancer Drug Screen. Data for the bub3 strain (AID 167); settings: S. cerevisiae bub3 mutant strain, hits give high values
Procedure, shortened: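 In this screen, a yeast mutant lacking normal mitotic checkpoint function is challenged with compound. Relative growth versus vehicle gives the inhibition value.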

[12] = NCI Yeast Anticancer Drug Screen. Data for the wt2 strain (AID 169);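 also: 0% = growth of vehicle-treated yeast cultures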; settings: S. cerevisiae wt2 strain growth inhibition, hits give high values
Procedure, shortened: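 Yeast cells were exposed to test compounds, and growth inhibition was measured relative to vehicle-treated controls.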

[13] = NCI Yeast Anticancer Drug Screen. Data for the mlh1 strain (AID 171);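 also: 0% = growth of vehicle-treated control cultures of the same strain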; settings: S. cerevisiae mlh1 strain growth inhibition, hits give high values
Procedure, shortened: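 Yeast carrying a defined genetic alteration in DNA damage repair or cell cycle control were exposed to test compounds. Growth inhibition was measured relative to vehicle-treated controls.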

[14] = NCI Yeast Anticancer Drug Screen. Data for the sgs1 strain (AID 173);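 also: 0% = growth of vehicle-only control cultures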; settings: S. cerevisiae sgs1 mutant, hits give high values
Procedure, shortened: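 Yeast mutant strains carrying defined defects in DNA damage repair or cell cycle control were exposed to test compounds. Growth inhibition was scored against vehicle-treated controls.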

[15] = NCI Yeast Anticancer Drug Screen. Data for the mlh1 rad18 strain (AID 175); settings: S. cerevisiae mlh1 rad18 strain growth inhibition, hits give high values
Procedure, shortened: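 Growth inhibition of the yeast strain was measured after compound exposure and expressed relative to vehicle-treated controls. The strain carries defined defects in DNA damage repair.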

[16] = NCI Yeast Anticancer Drug Screen. Data for the rad18 strain (AID 177); settings: S. cerevisiae rad18 mutant growth inhibition, hits give high values
Procedure, shortened: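 Yeast carrying a defined DNA damage repair alteration were exposed to compounds. Growth inhibition was expressed relative to vehicle-treated controls.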

[17] = at 5.0 µM (retest, dose inferred, filed as 0.5)
[18] = at 50.0 µM (retest, dose inferred, filed as 5.0)

Measured: growth inhibition

CCOC(=O)c1ccc(NC(=O)O/N=C(/Cl)C(C)C)cc1
active: [1]; at 100.0 µM 98% | [2]; at 100.0 µM 97% | [3]; at 100.0 µM 87% | [4]; at 33.0 µM 73% | [4]; at 100.0 µM 99% | [5]; [18] 92% | [5]; at 100.0 µM 98% | [6]; [18] 95% | [6]; at 50.0 µM 85.5% | [6]; at 100.0 µM 99% | [7]; at 100.0 µM 99% | [8]; [18] 98% | [8]; at 50.0 µM 81.8% | [9]; at 100.0 µM 97% | [10]; [18] 87% | [11]; [18] 97% | [11]; at 50.0 µM 76.6% | [11]; at 100.0 µM 98% | [12]; at 33.0 µM 91% | [12]; at 100.0 µM 99% | [13]; at 33.0 µM 84% | [13]; at 100.0 µM 99% | [14]; at 33.0 µM 93% | [14]; at 100.0 µM 99% | [15]; [18] 95% | [16]; at 100.0 µM 98%
inactive: [1]; at 1.2 µM -2% | [1]; at 3.7 µM 3% | [1]; at 11.0 µM 14% | [1]; at 33.0 µM 58% | [2]; at 1.2 µM -1% | [2]; at 3.7 µM -6% | [2]; at 11.0 µM -11% | [2]; at 33.0 µM -14% | [3]; at 1.2 µM 1% | [3]; at 3.7 µM 8% | [3]; at 11.0 µM 22% | [3]; at 33.0 µM 44% | [4]; at 1.2 µM -3% | [4]; at 3.7 µM -7% | [4]; at 11.0 µM -5% | [5]; at 1.2 µM -1% | [5]; at 3.7 µM 4% | [5]; [17] 5% | [5]; at 11.0 µM 7% | [5]; at 33.0 µM 48% | [5]; at 50.0 µM 55.4% | [6]; at 1.2 µM 1% | [6]; at 3.7 µM 1% | [6]; [17] -19% | [6]; at 11.0 µM 3% | [6]; at 33.0 µM 45% | [7]; at 1.2 µM -4% | [7]; at 3.7 µM -5% | [7]; at 11.0 µM -2% | [7]; at 33.0 µM 2% | [8]; [17] -12% | [9]; at 1.2 µM -2% | [9]; at 3.7 µM 2% | [9]; at 11.0 µM -5% | [9]; at 33.0 µM -22% | [10]; [17] 17% | [10]; at 50.0 µM 63.4% | [11]; at 1.2 µM 9% | [11]; at 3.7 µM 18% | [11]; [17] -7% | [11]; at 11.0 µM 28% | [11]; at 33.0 µM 55% | [12]; at 1.2 µM -4% | [12]; at 3.7 µM -8% | [12]; at 11.0 µM 10% | [13]; at 1.2 µM -6% | [13]; at 3.7 µM -4% | [13]; at 11.0 µM -4% | [14]; at 1.2 µM -3% | [14]; at 3.7 µM -4% | [14]; at 11.0 µM 28% | [15]; [17] -7% | [15]; at 50.0 µM 69.1% | [16]; at 1.2 µM -5% | [16]; at 3.7 µM -5% | [16]; at 11.0 µM -1% | [16]; at 33.0 µM 12%
